Screens as filed in PubChem.
TSG101-PTAP inh: qHTS Assay for Iinhibitors of HIV-1 Budding by Blocking the Interaction of PTAP/TSG101; Potency, µM (titrated, usually from 115 µM), hits mostly inhibitors; Tumor susceptibility gene 101 protein (Homo sapiens), Q99816; Fluorescence polarization, FITC-PTAP peptide / Tsg101 binding; 340,000 tested, under 10 active; active = well fitted inhibition curve with a large enough effect in the main read-out, with a control signal flat, not every such curve was filed as active; inconclusive = small, poorly fitted or top-dose-only effect, or effect the other way, or a change in a side signal; inactive = no such curve, though single readings can be large or run the other way
Target sequence (Q99816 whole entry, looked up): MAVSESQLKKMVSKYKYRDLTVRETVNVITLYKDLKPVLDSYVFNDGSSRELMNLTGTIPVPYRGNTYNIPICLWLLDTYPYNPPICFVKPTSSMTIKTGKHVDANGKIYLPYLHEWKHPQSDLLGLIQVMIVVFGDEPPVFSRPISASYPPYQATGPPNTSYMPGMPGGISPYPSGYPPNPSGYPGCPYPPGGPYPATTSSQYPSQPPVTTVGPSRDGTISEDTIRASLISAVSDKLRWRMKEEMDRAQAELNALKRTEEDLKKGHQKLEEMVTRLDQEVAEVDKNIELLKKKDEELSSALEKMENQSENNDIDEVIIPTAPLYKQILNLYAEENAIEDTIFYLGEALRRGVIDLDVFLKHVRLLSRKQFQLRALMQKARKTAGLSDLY
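Steps: Tsg101 binding domain dispensed (10 uM final), compounds pinned in DMSO, FITC-labeled PTAP-motif peptide added (50 nM final); after 20 min binding at room temperature, polarization measured.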
SW480 rereplic: A quantitative high throughput screen for small molecules that induce DNA re-replication in SW480 colon adenocarcinoma cells | SW480 DNA re-replication, Hoechst DNA content imaging, 48 h | Potency, µM (titrated, usually from 46.1 µM), usual class: activators | hit rate 1.8% among 340,000 | AID 624297, 2012; note: nearly all actives have a fitted effect of over 55% in size
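250 cells/well; 23 nL cpd via pin tool; 48 hr, 37 C, 5% CO2; Hoechst 40 min; imager read of total nuclear intensity, ex 405/em 500-530 nm.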
KB-V1 cytotox: qHTS assay for MDR1-selective chemotherapeutics: Primary screen using the drug-selected MDR subline cells KB-V1; KB-V1 MDR cells viability, CellTiter-Glo, 72 h; Potency, µM (top dose mostly 46.1 µM), hits mostly cytotoxic; hit rate 3.4% among 400,000; note: nearly all actives have a fitted effect of over 60% in size
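Cytotoxicity via CellTiter-Glo luminescence after 72 h compound exposure at 37 degrees C. Cells: drug-selected KB-V1 line, DMEM phenol-red free plus 10% FBS. Compounds tested at multiple concentrations; normalized data fitted to concentration-effect curves.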
MCF10A rereplic: A quantitative high throughput screen for small molecules that induce DNA re-replication in MCF 10a normal breast cells. MCF 10A DNA re-replication, Hoechst nuclear intensity, 48 h. Potency, µM (titrated, usually from 46.1 µM), most hits filed as activators. hit rate 2.9% among 350,000; note: nearly all actives have a fitted effect of over 50% in size
RGS4 inhibitor: Inhibitors of Regulator of G Protein Signaling (RGS) 4: qHTS | Regulator of G-protein signaling 4 (Homo sapiens), P49798 | Transcreener GDP fluorescence polarization, RGS4-accelerated GTP hydrolysis | Potency, µM (titrated, usually from 114 µM), hits mostly inhibitors | hit rate 0.039% among 390,000 | AID 504845, 2011; note: nearly all actives have a fitted effect of over 75% in size
Target sequence (P49798 whole entry, looked up): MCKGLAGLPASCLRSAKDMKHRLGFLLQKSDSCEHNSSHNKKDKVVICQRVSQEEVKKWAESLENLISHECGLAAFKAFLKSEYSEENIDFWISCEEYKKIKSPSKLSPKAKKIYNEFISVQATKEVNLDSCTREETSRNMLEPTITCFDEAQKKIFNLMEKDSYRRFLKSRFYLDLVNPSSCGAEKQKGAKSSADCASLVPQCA
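MLSMR compounds (23 nl, pin-transferred) preincubated 10 min at room temperature with a 500nM (2x) first reagent, then RGS4 at 900nM (2x) plus Transcreener GDP mix added; fluorescence polarization (620/688 nm) read before and after 90 min at 30 °C.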
KB-3-1 cytotox: qHTS assay for MDR1-selective chemotherapeutics: Primary screen using the parental adenocarcinoma cell KB-3-1 | KB-3-1 viability, CellTiter-Glo ATP luminescence, 72 h | Potency, µM (top dose mostly 46.1 µM), actives largely listed as cytotoxic | hit rate 1.4% among 400,000 | AID 1347075, 2019; note: nearly all actives have a fitted effect of over 60% in size
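Multi-concentration cytotoxicity screen in KB-3-1 cells grown in DMEM lacking phenol red with 10% FBS. After 72 h at 37 °C with compound, ATP-dependent luminescence was recorded.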
Numbers stand for hits; 0 = inactive; ? = inconclusive; - = not tested or not shown; [ ] = another dose, or the depositor's remark. In the library only some 6.6% were active in any assay of this set; here they are far more common. Unless noted, calls come from the whole dose curve; as a rule, active = well fitted curve in the direction sought with a large enough effect; inconclusive = small, poorly fitted or top-dose-only effect, or another doubt; inactive = no such curve, though single readings can be large; an effect the other way counts as inactive or inconclusive.

SMILES | TSG101-PTAP inh | SW480 rereplic | KB-V1 cytotox | MCF10A rereplic | RGS4 inhibitor | KB-3-1 cytotox
O=C1NC(c2cccc3ccccc23)Nc2ccc(Cl)cc21 (configuration not stated) | 0 | 0.73µM | 0.23µM | ? | 0 | 0.18µM
O=c1[nH]c(SCc2ccccc2Cl)nc2c1CCC2 | 0 | 0 | 0 | 0 | 0 | 0
CC(C)CC1(C(=O)NCc2cc(F)cc(C(F)(F)F)c2)C=CCN1C(=O)c1ccccc1 (configuration not stated) | 0 | 0 | 0 | 1.5µM | 0 | 0
Cc1ccc(-c2nc3ccccc3o2)cc1NC(=O)C(C)Oc1ccccc1 (configuration not stated) | - | - | 0 | - | - | 0
O=C(CN1C(=O)c2cccc3cccc1c23)N1CCN(c2ccccc2)CC1 | 0 | ? | 0 | 23.1µM | 0 | 0
CCOC(=O)Cc1ccc(NC(=O)N2CC(C)Oc3ccc(Cl)cc32)cc1 (configuration not stated) | - | - | - | - | 0 | -
CN1C(=O)c2cccc3c(Cl)ccc(c23)C1=O | 0 | 0 | 0 | 0 | 0 | 0
O=C(O)COc1ccccc1/C=C1\C(=O)Nc2ccc(Br)cc21 | 0 | 0 | 0 | 0 | 0 | 0
CN(C)c1ccc(/C=C/c2nc3ccccc3c(=O)n2CCO)cc1 | 0 | ? | 0 | 16µM | 0 | 0
CCO[C@@H]1OC(C(=O)N2CCN(Cc3ccc4c(c3)OCO4)CC2)=C[C@H](c2ccc(C(F)(F)F)cc2)[C@H]1CCCO | - | 0 | 26µM | 0 | 0 | ?
CCCCn1c(N)c(N(CC(C)C)C(=O)c2cnccn2)c(=O)[nH]c1=O | 0 | 18µM | 0 | 0 | 0 | 0
Cc1cc2c(n1-c1ccc(Cl)cc1)CC(C)(C)CC2=O | - | 0 | 13µM | 0 | 0 | 0
CCCN(CCC)C(=O)Cn1c(=O)n(CCCCCC(=O)NCc2ccccc2Cl)c(=O)c2sccc21 | - | - | - | - | 0 | -
O=C(OCC(=O)N1CCOCC1)c1cc(-c2ccccc2)nc2ccccc12 | 0 | 0 | 0 | ? | 0 | 0
CNC(=O)/C(C#N)=C1\SC(Cc2ccc(F)cc2)C(=O)N1c1ccccc1C (configuration not stated) | 0 | 0 | 0 | 0 | 0 | 0
COc1ccc2c(C)cc(SCc3c(C)noc3C)nc2c1 | 0 | ? | 0 | 12µM | 0 | 0
O=C(CC1N=C2c3ccccc3N=C(SCc3cccc(Cl)c3)N2C1=O)NC1CCCCC1 (configuration not stated) | - | - | 0 | - | 0 | 0
CCCC(=O)OCc1cnc(C)c2oc(=O)c(C(=O)Nc3ccccc3)cc12 | - | - | 0 | - | 0 | 0
Cc1ccc(NC(=O)CSCc2c(C)noc2C)cc1C | 0 | 0 | 0 | 0 | 0 | 0
COc1ccc(C2=NOC(COc3ccc4c(C)cc(=O)oc4c3)C2)c(OC)c1 (configuration not stated) | 0 | 12µM | 15µM | 26µM | 0 | 5.8µM
CCOC(=O)c1ccccc1NC(=O)c1cnc(N2CCOCC2)c2ccccc12 | - | - | 0 | - | 0 | 0
CCOc1ccccc1N1CCN(C(=O)c2cc3c(C)cc(C)cc3[nH]2)CC1 | 0 | 21µM | 23µM | ? | 0 | 18µM
CC(C)CC[n+]1ccccc1/C=C/c1ccc(N(C)C)cc1 | ? | 4.61µM | 0 | 0 | 0 | 1.46µM
O=C(CNC(=O)C1CCCCC1)OCC(=O)c1ccc([N+](=O)[O-])cc1 | - | - | 0 | - | 0 | 0
Cc1sc(N/N=C/c2ccco2)nc1-c1ccccc1 | 0 | 0 | 0 | 0 | 0 | 0
SMILES | TSG101-PTAP inh | SW480 rereplic | KB-V1 cytotox | MCF10A rereplic | RGS4 inhibitor | KB-3-1 cytotox
COC(=O)c1ccc(-n2nnc(-c3nc(-c4ccc5c(c4)OCO5)no3)c2C)cc1 | - | - | - | - | 0 | -
CCCn1c(SCC(=O)Nc2ccccc2C(=O)OC)nc2c1c(=O)n(C)c(=O)n2C | 0 | 0 | 5µM | 0 | 0 | 0
N#Cc1c2n(c3c(=O)n(Cc4ccccc4Cl)cnc13)CCCCC2 | 0 | 0 | 0 | 12µM | 0 | ?
Cc1cccc2cc(CN(Cc3nnnn3C3CCCC3)C3CCCCC3)c(=O)[nH]c12 | 0 | ? | 23µM | ? | 0 | 0
COc1ccc(NC(=O)CN2C(=O)C3(SCC(=O)N3c3cccc(OC)c3)c3ccccc32)cc1 (configuration not stated) | - | - | 0 | - | 0 | 0
O=S(=O)(c1ccc(F)cc1)N1CCN(c2nc(-c3cccs3)nc3ccccc23)CC1 | - | - | 0 | - | 0 | 0
Cc1c(O)ccc(NS(=O)(=O)c2ccccc2)c1C | 0 | 0 | 0 | 0 | 0 | 0
CCCCNC(=O)NC1(C(F)(F)F)Oc2ccccc2O1 | 0 | 0 | 0 | ? | 0 | ?
CN(C)c1ccc(C#Cc2ccc3cc(CCO)oc(=O)c3c2)cc1 | 0 | ? | 0 | 12µM | 0 | 0
Cc1ccc(NC(=O)C(Cc2ccccc2)N2Cc3ccccc3C2=O)cc1Cl (configuration not stated) | - | - | - | - | 0 | -
CCOC(=O)N1CCC(NC(=O)c2cc(S(=O)(=O)N(CC)CC)ccc2F)CC1 | 0 | 0.73µM | ? | 0 | 0 | 0
Cc1ccccc1-n1nc(CO)c(C(=O)NCc2cccs2)n1 | - | - | - | - | 0 | -
COC(=O)[C@@]12CCCCN1[C@H](c1ccc(-c3ccc4c(c3)OCO4)cc1)[C@H]1C(=O)N(C)C(=O)[C@H]12 | 0 | 0 | 0 | 3.7µM | 0 | 0
COc1ccc(OC)c(CNC(=O)C2CCN(c3nc4ccccc4nc3C(F)(F)F)CC2)c1 | - | - | 0 | - | 0 | 0
Cc1ccc(C(=O)Nc2ccccc2C(=O)N2CC3(C)CC2CC(C)(C)C3)cc1 (configuration not stated) | 0 | ? | ? | 26µM | 0 | 0
CC(=O)N1c2ccc(S(=O)(=O)N3CCCCCC3)cc2CC1C(=O)NCc1ccccc1 (configuration not stated) | - | - | 0 | - | 0 | 0
COc1cc(/C=C2\COC/C(=C\c3ccc(O)c(OC)c3)C2=O)ccc1O | 0 | 7.31µM | 0 | 5.8µM | 0 | 0
COc1ccc(NC(=O)Cc2ccc(Cl)c(Cl)c2)cn1 | 0 | 0 | 0 | 0 | 0 | 0
COCCNc1nc(NCc2cccs2)nc2ccsc12 | - | - | 0 | - | - | 0
COc1ccc(-c2noc(CN(C(=O)COc3cc(C)c(Br)c(C)c3)C(C)C)n2)cc1 | - | - | ? | - | 0 | ?
CCOc1c(OC)ccc2c3c(c(=O)oc12)CCCC3 | 0 | 0 | 8.2µM | 0 | 0 | 0
Cc1ccc2nc(N3CCC(C(=O)O)CC3)nc(-c3ccccc3)c2c1 | 0 | 0 | 0 | 21µM | 0 | 0
O=C(CCC1CCCN(C(=O)c2ccccc2Cl)C1)N1CCN(c2ccccn2)CC1 (configuration not stated) | 0 | 0 | 14.6µM | 0 | 0 | ?
CN1c2ccccc2C(C)(C)C12CC(c1cccc(S(=O)(=O)N3CCCC3)c1)=NO2 (configuration not stated) | 0 | 0 | 6.5µM | 0 | 0 | ?
